proKLK7 act: activators of human kallikrein-7 zymogen; P49862; purified proKLK7, EDANS-DABCYL substrate fluorescence; 100% is mature enzyme control, 0% vehicle; activation, % at 7 µM; 370,000 tested, 0.9% active; AID 652039;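 active = activation above the mean of all tested compounds plus 3 SD, computed per campaign excluding outliers beyond control limits, cut at about 13% in these data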
PfG6PD inh: PfG6PD (Plasmodium falciparum) enzyme inhibition | PfGluPho enzyme, NADPH resazurin-diaphorase fluorescence | inhibition, % at 20 µM | 350,000 tested, 0.78% active | AID 504690;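 active = inhibition reaching at least a set limit at 20 µM in the primary screen, cut at about 59% in these data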;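 also: 0% = DMSO wells with substrate and 100% = DMSO wells lacking glucose-6-phosphate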
FAS-TE inh: blocks the thioesterase domain of human fatty acid synthase; P49327; recombinant FAS-TE, OMFH fluorogenic substrate, fluorescence endpoint; inhibition, % at 15 µM; 360,000 tested, 0.67% active;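 active = compounds whose normalised, plate-corrected inhibition of enzyme fluorescence in the single-dose primary screen is 50% or more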;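 also: 0% = DMSO with enzyme and 100% = substrate without enzyme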
Neddylation inh: blocks human cullin neddylation; 360,000 tested, 0.58% active; calls only at 25 µM; P61081+Q13564; AID 651699; TR-FRET cullin neddylation, biochemical; in the data active = inhibition above about 36%
Neddyl conf: confirmation of human cullin neddylation inhibitors | shares compounds with Neddylation inh | TR-FRET cullin neddylation biochemical assay | calls only at 25 µM | 1,800 tested, 13% active; in the data active = inhibition above about 40%;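 also: neddylation substrate is the cullin 1 ring ligase complex with SKP2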
An asterisk follows results filed as active. In the library only some 2.7% were active in any assay of this set; here they are far more common.

What do the screens show for `COc1ccc(S(=O)(=O)NCc2cn3c(C)csc3n2)cc1F`?
proKLK7 act: 0; PfG6PD inh: 2; FAS-TE inh: -5; Neddylation inh: inactive

Results for CC(C)N1CCCCC(NC(=O)c2ccc(F)c(F)c2)C1=O (stereo unspecified) ?
proKLK7 act: -1

What do the screens show for `CCCCN1CC(=O)N2[C@H](C[C@@]3(n4ccc5ccccc54)c4ccccc4N(S(=O)(=O)c4ccccc4)[C@@H]23)C1=O`?
proKLK7 act: -1

How did COC(=O)[C@]12C[C@H](CC(=O)N3CCN(C(=O)C4CC4)CC3)C(=O)N(CCC3=CCCCC3)C1=C[C@H](C1CCCC1)O[C@@H]2C do in these assays?
proKLK7 act: 0

How did CN(C)C(=O)CCC(=O)N1CCCC(C(=O)c2ccc3c4c(cccc24)CC3)C1 (stereo unspecified) do in these assays?
proKLK7 act: 4; PfG6PD inh: 0; FAS-TE inh: -4; Neddylation inh: active; Neddyl conf: inactive

What do the screens show for `CCOC(=O)C(C)Sc1nc2c(c(-c3cccs3)c1C#N)CCC2` (stereo unspecified)?
proKLK7 act: -1; PfG6PD inh: -14; FAS-TE inh: 21; Neddylation inh: inactive

What do the screens show for `C[C@@H]1[C@@H](c2ccccc2)c2cc3ccccc3nc2-c2nc3ccccc3cc2[C@@H]1C(=O)N1CCCC1`?
proKLK7 act: 0

What do the screens show for `CCN1C(=O)c2cccc3c(S(=O)(=O)N(C(C)=O)c4ccc(OC(C)=O)cc4)ccc1c23`?
proKLK7 act: -175; PfG6PD inh: 17; FAS-TE inh: 19; Neddylation inh: active

How did CCOC(=O)N1C(=O)C[C@](Sc2ccc(OC)cc2)(C(=O)N(C)C)[C@H]1c1ccc(OC)cc1 do in these assays?
proKLK7 act: 0

How did Brc1ccc(-c2ccc(/C=N/Nc3nc(N4CCOCC4)nc(N4CCOCC4)n3)o2)cc1 do in these assays?
proKLK7 act: -1; PfG6PD inh: 2; FAS-TE inh: 15; Neddylation inh: active; Neddyl conf: inactive

What do the screens show for `COC(=O)[C@]12C=CCN1[C@H](c1ccc(OC)c(OC)c1)c1c(c3ccccc3n1S(=O)(=O)c1ccc(C)cc1)C2`?
proKLK7 act: -1

What do the screens show for `CC(NC(=O)c1cccc(N(C)C)c1)c1ccc(-n2ccnc2)cc1` (stereo unspecified)?
proKLK7 act: 0; PfG6PD inh: -13; FAS-TE inh: -6; Neddylation inh: active; Neddyl conf: inactive

How did COC(=O)C1CN(Cc2ccccc2)CCS(=O)(=O)N1Cc1cn(Cc2ccc(C)cc2)nn1 (stereo unspecified) do in these assays?
proKLK7 act: 0

Results for CN(C)C(=O)CCc1ccc2c3c([nH]c2c1)[C@]1(CCC2CCCC2)[C@@H](C(=O)N2CCOCC2)C[C@H](CC(=O)NC(C)(C)C)C(=O)N1CC3 ?
proKLK7 act: 0; PfG6PD inh: -13; FAS-TE inh: 33; Neddylation inh: inactive

How did O=C(CCCCn1ccc(=O)[nH]c1=O)Nc1ccc(O)c(C(=O)O)c1 do in these assays?
proKLK7 act: 0; PfG6PD inh: 4; FAS-TE inh: -5; Neddylation inh: active

How did COc1ccc2oc(C(=O)OCC(=O)N3CC(C)CC(C)C3)c(C)c2c1 (stereo unspecified) do in these assays?
proKLK7 act: -7; PfG6PD inh: 1; FAS-TE inh: 20; Neddylation inh: active

What do the screens show for `O=C(N/C(=C/c1ccc([N+](=O)[O-])cc1)C(=O)N1CCCC1)c1ccccc1`?
proKLK7 act: 0; PfG6PD inh: 0; FAS-TE inh: 2; Neddylation inh: inactive

What do the screens show for `Cc1ccc(S(=O)(=O)Nc2nc3ccccc3nc2NCC2CCCO2)cc1` (stereo unspecified)?
proKLK7 act: 3; PfG6PD inh: -11; FAS-TE inh: -4; Neddylation inh: active; Neddyl conf: inactive

How did Oc1ccccc1/C=N/NC(=S)NCCc1ccccc1 do in these assays?
proKLK7 act: -58; PfG6PD inh: 5; FAS-TE inh: 17; Neddylation inh: active; Neddyl conf: inactive

How did Cc1ccc2c3c([nH]c2c1)C(=O)CC(C)(C)S3 do in these assays?
proKLK7 act: 2; PfG6PD inh: 8; FAS-TE inh: 3; Neddylation inh: active; Neddyl conf: inactive

What do the screens show for `Cc1ccc(NC(=O)Cn2nnc(-c3ccncc3)n2)cc1C`?
proKLK7 act: 0

What do the screens show for `CCOC(=O)c1ccc2[nH]c3ccccc3c2c1`?
proKLK7 act: 0; PfG6PD inh: 24; FAS-TE inh: 19; Neddylation inh: inactive

Screens deposited in PubChem by several laboratories.
